Measurements reported in the supplement of paper PMC10681739.

Biological target: T1, ETS1 (UniProt P14921)
T1 sequence: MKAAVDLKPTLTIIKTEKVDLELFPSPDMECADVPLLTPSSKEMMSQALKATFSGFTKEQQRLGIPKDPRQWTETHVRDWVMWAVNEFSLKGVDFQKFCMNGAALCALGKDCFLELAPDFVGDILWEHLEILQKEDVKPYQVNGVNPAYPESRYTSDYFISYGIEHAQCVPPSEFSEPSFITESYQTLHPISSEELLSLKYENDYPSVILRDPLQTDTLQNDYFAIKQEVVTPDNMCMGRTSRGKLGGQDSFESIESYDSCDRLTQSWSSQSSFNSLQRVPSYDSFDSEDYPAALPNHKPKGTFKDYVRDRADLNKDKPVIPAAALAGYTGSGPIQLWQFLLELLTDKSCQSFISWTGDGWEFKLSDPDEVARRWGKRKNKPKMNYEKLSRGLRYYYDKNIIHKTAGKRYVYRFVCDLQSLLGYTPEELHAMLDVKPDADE
Experiment: ETS1 binding intensity (PBM fluorescence), ETS1 alone (arbitrary fluorescence units); higher = stronger binding
Conditions: ETS1 concentration 1 nM; RUNX1 concentration 0 nM
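For RUNX1 binding intensity (PBM fluorescence), RUNX1 alone in this document: Full-length recombinant human RUNX1 bound to double-stranded 36-bp genomic probes on a high-density microarray, scored as Alexa488 fluorescence per spot via anti-RUNX1 antibody, median of four replicate spots.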

First: CCCAAGCTACGGAAGTTAAACCTCAAACATGAAATC
Second: ATGCCTTCTTCCAGAGGATGTGGTCGCTACTAGTGG
The ETS1 binding intensity of the first is lower: 1110 for the first, 1320 for the second.

Compared with AGAATCGCATCAGGATGTGGTGAGGGAGCACATTTG, GCTGGGGCAGGAAGCTTCTAGGCCACAGACAGGACG is higher in ETS1 binding intensity: 948 for the first, 1190 for the second.

Going from CACTTCCCGTGGGAGGATCTTGGGCTGCGGCTAGGG to GAGCACAGGAAAAGCTGGTGCCAACCACAAGTGCTT, the ETS1 binding intensity falls from 421 to 368.

Compared with TAGCCACTAACCGGAAACGTTAAACCACAGCTCCGT, TTCAACAGGATATTGCTTTGTTACCACAGGCCCTTT is lower in ETS1 binding intensity: 10100 for the first, 1590 for the second.

Going from AACAGTTGCATAGGAAGTGGTCAGCTCTCCTCCACC to AACCAAACAGCCACAGGAAGTGGTTTCTGTGATTCA, the ETS1 binding intensity rises from 1260 to 7840.

Going from TCTCCTTTCAGGAAGCTGCACCCAAACCACCCTCAG to GCTCTGCAGGATGTGGCTGTGACCGCAGTGAGGAGC, the ETS1 binding intensity rises from 606 to 1290.

Going from ACCTCAAGCCCAGGATGTGGTTTGGCCACTATTGAG to TTCACTTCCACCACTTCCTGTGGGTTTTGTTCATCC, the ETS1 binding intensity rises from 1310 to 3090.

Compared with CTCTTCCTGCCTGTCCGTGGCTGGTGTGGTTTGCGT, ATTTCGCTGAAAACAGGAAACCACGAAGCCCAGATG is higher in ETS1 binding intensity: 457 for the first, 3270 for the second.

Going from TCAGAACCAGGAAACTGAAGGCGGTTACTCCACATA to TGACTTCCTCCTCTTCACTAACAGAAACCTCAATTT, the ETS1 binding intensity falls from 526 to 440.

First: CACCCCCCCAGTGCAGGAAGTGGTTTTCGAGGGCAG
Second: AGTTGGTTCCTTCCGGTGGGTTTGTGGGTTTGGGGT
The ETS1 binding intensity of the first is higher: 4490 for the first, 1420 for the second.

Compared with CCACCCACTTCCTGCCCTAGCTAGTGTGGTATTTTT, TTACACAACAGGAAACTATGTTTAGCGGTTAATCCA is higher in ETS1 binding intensity: 1050 for the first, 2490 for the second.

Compared with GGTGCCTGGGGAGGATGTGGGCTGACTGGGAGGGGT, CCCAGCCCTGCTGCCGGATGTGGTGAGGCCCAGGTG is higher in ETS1 binding intensity: 870 for the first, 5030 for the second.

Compared with GATATGGCAGGAAGTAGGGCCTGGAAACCGCACGGC, GGCGGTGACCGGAAGAGCTGAGTCACCGCAGGCGAC is higher in ETS1 binding intensity: 3390 for the first, 4020 for the second.

Compared with ACTGAACAAACCGGATGTGGTTGCCACCTGCAATCT, CATGGGGAGGAGGAAGTGGTGGCGGCCGCAGGCCAG is lower in ETS1 binding intensity: 19800 for the first, 1040 for the second.

Compared with AGGTCGCCCTCCGGATGCGGTCCCCACACCGCCTGC, GAAAAAAATGAGCTTCCTTTAACCACAACTGTATTA is lower in ETS1 binding intensity: 1870 for the first, 508 for the second.

Going from TCATGCTGCTTCCTGCCCAACCCGCAGTTCCGATAA to AGCTGCATTTCCGGGCAGGCAATGAAACCACAGAGT, the ETS1 binding intensity rises from 890 to 1100.

Going from GGCCCCTGCTTCCGGGTGTGACGCGAACCGCGGGCA to GTTCAGCAGGAAGTGGATGTGGATGTGTGGTTGCCA, the ETS1 binding intensity rises from 616 to 3230.

Going from CTGGGGAGGAAGCCTGAGGTGTGTGGTTTTGTTAAC to TGCCTCACCTCACATCCGTTTGTGGCTGCCGAGTGC, the ETS1 binding intensity rises from 374 to 1090.

Compared with TTTCTGACACTCTCAGGATGTGGGTTTTCACACTGT, ACAACCCGGAAGTTGGCGCAGCGCGGTTGCCAATGG is higher in ETS1 binding intensity: 1190 for the first, 4350 for the second.

Going from CTCACAGAGCAAGTAGGATGTGGTTTCCAGGGGCTG to GCCGGCGGCCGGAAGTCTATCCCGCAGAAGCGCAGC, the ETS1 binding intensity rises from 781 to 9360.

Biological target: RUNX1 (UniProt Q01196)
Sequence (Q01196 whole entry): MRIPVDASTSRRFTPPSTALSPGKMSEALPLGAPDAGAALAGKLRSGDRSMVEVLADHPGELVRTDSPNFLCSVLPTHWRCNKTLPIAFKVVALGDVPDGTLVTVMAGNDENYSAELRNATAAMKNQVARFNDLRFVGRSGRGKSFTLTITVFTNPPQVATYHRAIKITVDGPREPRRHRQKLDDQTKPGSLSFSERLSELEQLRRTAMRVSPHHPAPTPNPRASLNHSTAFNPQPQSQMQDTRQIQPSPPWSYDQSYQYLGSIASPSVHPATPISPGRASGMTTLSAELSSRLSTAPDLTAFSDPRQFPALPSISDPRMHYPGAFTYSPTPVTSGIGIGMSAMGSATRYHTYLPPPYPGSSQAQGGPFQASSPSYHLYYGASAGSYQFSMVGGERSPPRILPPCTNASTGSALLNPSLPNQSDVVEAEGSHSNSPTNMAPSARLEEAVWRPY
Experiment: RUNX1 binding intensity (PBM fluorescence), RUNX1 alone (arbitrary fluorescence units); higher = stronger binding
Conditions: RUNX1 concentration 2 nM; ETS1 concentration 0 nM
Description: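 Cooperative gcPBM on 36-bp genomic probes with neighbouring ETS1 and RUNX1 sites. Recombinant human RUNX1 (2 nM) was incubated alone or with ETS1 (25 nM) and detected with anti-RUNX1 antibody plus Alexa488 secondary. Values are medians over 4 replicate spots; the RUNX1+ETS1 data were normalised to the RUNX1-only data. The probes sit in constant array flanks that are not printed.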

Compared with CCCAAGCTACGGAAGTTAAACCTCAAACATGAAATC, ATGCCTTCTTCCAGAGGATGTGGTCGCTACTAGTGG is lower in RUNX1 binding intensity: 1040 for the first, 725 for the second.

Going from AGAATCGCATCAGGATGTGGTGAGGGAGCACATTTG to GCTGGGGCAGGAAGCTTCTAGGCCACAGACAGGACG, the RUNX1 binding intensity falls from 713 to 711.

First: CACTTCCCGTGGGAGGATCTTGGGCTGCGGCTAGGG
Second: GAGCACAGGAAAAGCTGGTGCCAACCACAAGTGCTT
The RUNX1 binding intensity of the first is lower: 803 for the first, 815 for the second.

Going from TAGCCACTAACCGGAAACGTTAAACCACAGCTCCGT to TTCAACAGGATATTGCTTTGTTACCACAGGCCCTTT, the RUNX1 binding intensity falls from 1180 to 946.

Compared with AACAGTTGCATAGGAAGTGGTCAGCTCTCCTCCACC, AACCAAACAGCCACAGGAAGTGGTTTCTGTGATTCA is higher in RUNX1 binding intensity: 828 for the first, 840 for the second.

First: TCTCCTTTCAGGAAGCTGCACCCAAACCACCCTCAG
Second: GCTCTGCAGGATGTGGCTGTGACCGCAGTGAGGAGC
The RUNX1 binding intensity of the first is lower: 996 for the first, 1520 for the second.

First: ACCTCAAGCCCAGGATGTGGTTTGGCCACTATTGAG
Second: TTCACTTCCACCACTTCCTGTGGGTTTTGTTCATCC
The RUNX1 binding intensity of the first is lower: 804 for the first, 1530 for the second.

First: CTCTTCCTGCCTGTCCGTGGCTGGTGTGGTTTGCGT
Second: ATTTCGCTGAAAACAGGAAACCACGAAGCCCAGATG
The RUNX1 binding intensity of the first is higher: 958 for the first, 899 for the second.

First: TCAGAACCAGGAAACTGAAGGCGGTTACTCCACATA
Second: TGACTTCCTCCTCTTCACTAACAGAAACCTCAATTT
The RUNX1 binding intensity of the first is lower: 742 for the first, 1400 for the second.

Compared with CACCCCCCCAGTGCAGGAAGTGGTTTTCGAGGGCAG, AGTTGGTTCCTTCCGGTGGGTTTGTGGGTTTGGGGT is lower in RUNX1 binding intensity: 908 for the first, 870 for the second.

Compared with CCACCCACTTCCTGCCCTAGCTAGTGTGGTATTTTT, TTACACAACAGGAAACTATGTTTAGCGGTTAATCCA is lower in RUNX1 binding intensity: 907 for the first, 885 for the second.

First: GGTGCCTGGGGAGGATGTGGGCTGACTGGGAGGGGT
Second: CCCAGCCCTGCTGCCGGATGTGGTGAGGCCCAGGTG
The RUNX1 binding intensity of the first is higher: 869 for the first, 768 for the second.

First: GATATGGCAGGAAGTAGGGCCTGGAAACCGCACGGC
Second: GGCGGTGACCGGAAGAGCTGAGTCACCGCAGGCGAC
The RUNX1 binding intensity of the first is higher: 954 for the first, 813 for the second.

Going from ACTGAACAAACCGGATGTGGTTGCCACCTGCAATCT to CATGGGGAGGAGGAAGTGGTGGCGGCCGCAGGCCAG, the RUNX1 binding intensity falls from 848 to 799.

First: AGGTCGCCCTCCGGATGCGGTCCCCACACCGCCTGC
Second: GAAAAAAATGAGCTTCCTTTAACCACAACTGTATTA
The RUNX1 binding intensity of the first is lower: 857 for the first, 1350 for the second.

Compared with TCATGCTGCTTCCTGCCCAACCCGCAGTTCCGATAA, AGCTGCATTTCCGGGCAGGCAATGAAACCACAGAGT is lower in RUNX1 binding intensity: 1120 for the first, 918 for the second.

Compared with GGCCCCTGCTTCCGGGTGTGACGCGAACCGCGGGCA, GTTCAGCAGGAAGTGGATGTGGATGTGTGGTTGCCA is higher in RUNX1 binding intensity: 687 for the first, 826 for the second.

Compared with CTGGGGAGGAAGCCTGAGGTGTGTGGTTTTGTTAAC, TGCCTCACCTCACATCCGTTTGTGGCTGCCGAGTGC is lower in RUNX1 binding intensity: 1040 for the first, 950 for the second.

Compared with TTTCTGACACTCTCAGGATGTGGGTTTTCACACTGT, ACAACCCGGAAGTTGGCGCAGCGCGGTTGCCAATGG is lower in RUNX1 binding intensity: 828 for the first, 671 for the second.

First: CTCACAGAGCAAGTAGGATGTGGTTTCCAGGGGCTG
Second: GCCGGCGGCCGGAAGTCTATCCCGCAGAAGCGCAGC
The RUNX1 binding intensity of the first is higher: 800 for the first, 736 for the second.
